# Data from PubChem BioAssay (Tox21).
# “And” between values parts separate entries of the source, which are not always exact repeats. Equal values may be shown once. Results filed as inconclusive are left out. Entries that show only a call come without a potency. The source made the active and inactive calls. Unless noted, calls come from the whole dose curve; as a rule, active = well fitted curve in the direction sought with a large enough effect in the repeat runs; inconclusive = weak or mixed curves; inactive = no such curve, though single readings can be large; an effect the other way counts as inactive or inconclusive.
# Key:
# [1] = qHTS assay to identify small molecule antagonists of the glucocorticoid receptor (GR) signaling pathway - cell viability counter screen (AID 720693); note: nearly all actives have a fitted effect of over 55% in size
# [2] = qHTS assay for identifying genotoxic compounds that show differential cytotoxicity against isogenic chicken DT40 cell lines with known DNA damage response pathways - wild type cell line (AID 743012); note: nearly all actives have a fitted effect of over 60% in size; note: potency is the fitted concentration of half-maximal effect
# Summary of the method: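 Using parental DT40 (300 cells/well), compounds delivered in DMSO incubate 40 h at 37 C/5% CO2. CellTiter-Glo reagent then stands 30 min at room temperature, and luminescence gives cell viability.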
# [3] = qHTS assay for identifying genotoxic compounds that show differential cytotoxicity against isogenic chicken DT40 cell lines with known DNA damage response pathways - Rev3 mutant cell line (AID 743014); note: nearly all actives have a fitted effect of over 55% in size; note: potency is the fitted concentration of half-maximal effect
# [4] = qHTS assay for identifying genotoxic compounds that show differential cytotoxicity against isogenic chicken DT40 cell lines with known DNA damage response pathways - Rad54/Ku70 mutant cell line (AID 743015); note: nearly all actives have a fitted effect of over 60% in size; note: potency is the fitted concentration of half-maximal effect
# [5] = qHTS assay to identify small molecule antagonists of the androgen receptor (AR) signaling pathway - cell viability counter screen (AID 743033; note: nearly all actives have a fitted effect of over 45% in size)
# [6] = biological target: Androgen receptor (Homo sapiens) (UniProt P10275); assay: qHTS assay to identify small molecule antagonists of the androgen receptor (AR) signaling pathway (AID 743035; active = well fitted inhibition curve with a large enough effect in the signal ratio in the repeat runs, not every such curve was filed as active; the % refers to the signal ratio; note: potency is the fitted concentration of half-maximal effect)
# Summary of the method: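 Using qHTS, AR-UAS-bla GripTite HEK293 cells received compound, then R1881, and were cultured 16 h at 37C/5% CO2 before a 2 h room-temperature LiveBLAzer B/G FRET substrate step and fluorescence measurement.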
# [7] = biological target: Androgen receptor (Homo sapiens) (UniProt P10275); assay: qHTS assay to identify small molecule agonists of the androgen receptor (AR) signaling pathway (AID 743036; active = well fitted activation curve with a large enough effect in the signal ratio in the repeat runs, with a control signal flat, not every such curve was filed as active; the % refers to the signal ratio)
# Summary of the method: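 HEK293 cells stably carrying a UAS-driven beta-lactamase reporter (GeneBLAzer AR-UAS-bla-GripTite) were plated at 2,000 cells/well, rested 4 h at 37C, then exposed to compounds in DMSO for 16 h. LiveBLAzer B/G FRET substrate was added for 2 h at room temperature; fluorescence read.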
# [8] = biological target: Androgen receptor (Homo sapiens) (UniProt P10275); assay: qHTS assay to identify small molecule agonists of the androgen receptor (AR) signaling pathway using the MDA cell line (AID 743040; note: nearly all actives have a fitted effect of over 20% in size)
# Summary of the method: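 MDA-kb2 breast carcinoma cells stably carrying an MMTV-driven luciferase reporter (AR- and GR-responsive) were seeded and held 5 h at 37C, 0% CO2, then exposed to compounds in DMSO for 16 h. Luminescence was read 30 min after ONE-Glo addition.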
# [9] = qHTS assay to identify small molecule antagonists of the androgen receptor (AR) signaling pathway using the MDA cell line - cell viability counter screen (AID 743041; note: nearly all actives have a fitted effect of over 45% in size)
# Summary of the method: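 MDA-kb2 AR-luc human breast carcinoma cells (MMTV-luciferase, AR/GR responsive) were treated with compounds plus R1881 agonist for 16 h at 37 °C. Viability was read as CellTiter-Fluor fluorescence in the same wells as the reporter assay.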
# [10] = biological target: Androgen receptor (Homo sapiens) (UniProt P10275); assay: qHTS assay to identify small molecule antagonists of the androgen receptor (AR) signaling pathway using the MDA cell line (AID 743042; note: nearly all actives have a fitted effect of over 55% in size)
# Summary of the method: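 MDA-kb2 cells (human breast carcinoma, stably carrying an MMTV-luciferase reporter responsive to AR and GR) were plated at 3,000 cells/well and preincubated 5 hr at 37C, then given compound plus R1881 agonist for 16 h. ONE-Glo luminescence was read.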
# Chain of Androgen receptor (Homo sapiens) (P10275 whole entry, looked up): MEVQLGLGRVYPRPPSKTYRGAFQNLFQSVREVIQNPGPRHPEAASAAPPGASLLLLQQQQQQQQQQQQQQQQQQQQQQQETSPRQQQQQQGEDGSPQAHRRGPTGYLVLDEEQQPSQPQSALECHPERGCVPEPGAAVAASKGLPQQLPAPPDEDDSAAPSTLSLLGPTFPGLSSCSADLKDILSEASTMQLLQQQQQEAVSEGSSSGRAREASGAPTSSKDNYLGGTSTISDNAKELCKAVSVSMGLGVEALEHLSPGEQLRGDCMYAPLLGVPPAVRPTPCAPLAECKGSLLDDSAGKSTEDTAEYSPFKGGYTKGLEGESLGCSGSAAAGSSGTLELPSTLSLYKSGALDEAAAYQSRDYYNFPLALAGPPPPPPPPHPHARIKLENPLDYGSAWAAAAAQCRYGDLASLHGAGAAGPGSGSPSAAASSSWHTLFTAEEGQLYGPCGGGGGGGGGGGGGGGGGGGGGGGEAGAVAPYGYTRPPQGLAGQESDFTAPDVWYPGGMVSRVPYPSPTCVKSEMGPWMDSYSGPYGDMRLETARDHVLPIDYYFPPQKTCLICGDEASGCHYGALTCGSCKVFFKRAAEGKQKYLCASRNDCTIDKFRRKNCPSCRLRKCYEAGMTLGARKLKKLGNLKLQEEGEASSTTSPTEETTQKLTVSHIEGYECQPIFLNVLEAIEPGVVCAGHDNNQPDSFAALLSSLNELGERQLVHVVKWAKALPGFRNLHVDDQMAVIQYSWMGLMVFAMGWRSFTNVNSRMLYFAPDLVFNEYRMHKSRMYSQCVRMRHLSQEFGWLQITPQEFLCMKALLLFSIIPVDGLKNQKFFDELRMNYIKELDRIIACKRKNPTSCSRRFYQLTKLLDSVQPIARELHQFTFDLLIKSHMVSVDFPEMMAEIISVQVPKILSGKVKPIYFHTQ
SMILES,Potency [1],Potency [2],Potency [3],Potency [4],Potency [5],Potency [6],outcome [7],Potency [8],Potency [9],outcome [10]
O=C1CN=C(c2ccccc2)c2cc([N+](=O)[O-])ccc2N1,inactive,inactive,inactive,inactive,,,,,,
COP(N)(=S)Oc1ccccc1C(=O)OC(C)C (stereo unspecified),inactive,inactive,inactive,inactive,inactive,inactive,inactive,inactive,inactive,inactive
CC(C)(C)C(=O)C(Oc1ccc(Cl)cc1)n1cncn1 (stereo unspecified),inactive,61.1 µM (active),30.6 µM (active),30.6 µM (active),inactive,,,,inactive,
N#Cc1c(Cl)cccc1Cl,inactive,inactive,inactive,inactive,inactive,,,,,
NC(=S)C(N)=S,inactive,inactive,inactive,inactive,inactive,,,,inactive,
O=C(Nc1ccccc1)c1ccccc1I,inactive,48.6 µM (active),27.3 µM (active),61.1 µM (active),inactive,,inactive,inactive,,inactive
CC(CC(C#N)(c1ccccc1)c1ccccc1)N(C)C (stereo unspecified),inactive,30.5 µM (active),54.2 µM (active),48.3 µM (active),inactive,,,,,
CC(=O)C(Cl)Cl,inactive,inactive,inactive,inactive,inactive,,,,inactive,
O=NN1CCN(N=O)CC1,inactive,inactive,inactive,inactive,inactive,,,,,
CCCCc1ccc(O)cc1,inactive,inactive,inactive,inactive,inactive,,,,,
CC(N)=S,inactive,inactive,inactive,inactive,inactive,,,,inactive,
ClC(Br)Br,inactive,inactive,inactive,inactive,inactive,,,,inactive,
O=[N+]([O-])c1cc(Cl)c(Cl)c(Cl)c1,inactive,inactive,inactive,inactive,inactive,,,,inactive,
CC(C)COP(=O)(OCC(C)C)OCC(C)C,inactive,inactive,inactive,inactive,inactive,,,,inactive,
Oc1c(Cl)cccc1Cl,inactive,inactive,inactive,inactive,inactive,,,,inactive,
N#CCBr,inactive,inactive,inactive,inactive,inactive,,,,inactive,
CC1=C(C(=O)Nc2ccccc2)S(=O)(=O)CCO1,inactive,15.3 µM (active),15.3 µM (active),17.2 µM (active),inactive,,,,,
c1cc2c(c(N3CCNCC3)c1)OCCO2,inactive,inactive,inactive,inactive,inactive,inactive,inactive,inactive,,inactive
C=C(C)CN(CC)c1c([N+](=O)[O-])cc(C(F)(F)F)cc1[N+](=O)[O-],inactive,inactive,inactive,inactive,inactive,,,,inactive,
CSc1ccc(C(=O)C(C)(C)N2CCOCC2)cc1,inactive,48.6 µM (active),68.6 µM (active),48.6 µM (active),inactive,,,,inactive,
COC(=O)c1ccccc1S(=O)(=O)NC(=O)Nc1nc(C)cc(C)n1,inactive,inactive,inactive,,,,,,,

SMILES,Potency [1],Potency [2],Potency [3],Potency [4],Potency [5],Potency [6],outcome [7],Potency [8],Potency [9],outcome [10]
CC(Cl)(Cl)[N+](=O)[O-],inactive,inactive,inactive,inactive,inactive,inactive,inactive,inactive,inactive,inactive
Fc1ccc(C2(Cn3cncn3)OC2c2ccccc2Cl)cc1 (stereo unspecified),inactive,15.4 µM (active),34.4 µM (active),27.3 µM (active),,,,,,
O=S(=O)(O)C(F)(F)C(F)(F)C(F)(F)C(F)(F)C(F)(F)C(F)(F)F,inactive,inactive,inactive,inactive,inactive,,,,inactive,
Cc1ccccc1CO[C@@H]1C[C@@]2(C(C)C)CC[C@]1(C)O2,inactive,43.3 µM (active),48.6 µM (active),54.5 µM (active),inactive,inactive,inactive,inactive,inactive,
CC1CN1P(=O)(N1CC1C)N1CC1C (stereo unspecified),inactive,inactive,inactive,inactive,inactive,,,,inactive,
O=[N+]([O-])c1ccc(CBr)cc1,inactive,inactive,inactive,inactive,inactive,,,,inactive,
CCNc1nc(NC(C)C)nc(OC)n1,inactive,inactive,inactive,inactive,inactive,,,,inactive,
CCOC(=O)NC(=S)Nc1ccccc1NC(=S)NC(=O)OCC,inactive,61.1 µM (active),30.6 µM (active),48.6 µM (active),inactive,,,,,
C[C@@H]1CN(C2CCC(C#N)(c3ccc(F)cc3)CC2)CC[C@]1(C(=O)O)c1ccccc1 (stereo partly specified),inactive,inactive,inactive,inactive,inactive,,,,inactive,
C=CC1CC=CCC1 (stereo unspecified),inactive,inactive,inactive,inactive,inactive,,,,inactive,
c1cc[c]([Hg][c]2ccccc2)cc1,inactive,0.273 µM (active),0.243 µM (active),0.193 µM (active),inactive,43.6 µM (active),inactive,inactive,inactive,inactive
O=C1c2ccccc2C(=O)c2ccccc21,inactive,inactive,inactive,inactive,inactive,,,,,
CCOP(=S)(Oc1cnc(C(C)(C)C)nc1)OC(C)C (stereo unspecified),inactive,54.5 µM (active),27.3 µM (active),48.6 µM (active),inactive,,,,,
C[N+](C)=CCl,inactive,inactive,inactive,inactive,inactive,,,,,
CCOC(=O)CP(=O)(OCC)OCC,inactive,inactive,inactive,inactive,inactive,,,,inactive,
CCCSC(=O)N(CCC)CCC,inactive,inactive,inactive,,inactive,,,,,
CCN(CC)C(=O)[C@@H]1C=C2c3cccc4[nH]cc(c34)C[C@H]2N(C)C1,inactive,8.98 µM (active) and 10.6 µM (active),101 µM (active) and 23.7 µM (active),31.9 µM (active) and 11.9 µM (active),,,,,inactive,
N#CC(O)c1ccccc1 (stereo unspecified),inactive,inactive,inactive,inactive,inactive,,,,inactive,
OCCBr,inactive,inactive,19.4 µM (active),,inactive,,,,,
CCSC(=O)N(CC)C1CCCCC1,inactive,inactive,inactive,inactive,inactive,,,,inactive,
O=C1OC(c2ccc(O)c(S(=O)(=O)O)c2)(c2ccc(O)c(S(=O)(=O)O)c2)c2c(Br)c(Br)c(Br)c(Br)c21,inactive,inactive,inactive,inactive,inactive,,,,inactive,

SMILES,Potency [1],Potency [2],Potency [3],Potency [4],Potency [5],Potency [6],outcome [7],Potency [8],Potency [9],outcome [10]
CCOP(=S)(OCC)SCSP(=S)(OCC)OCC,inactive,54.5 µM (active),61.1 µM (active),61.1 µM (active),,,,,inactive,
CN/C(=N\[N+](=O)[O-])NCC1CCOC1 (stereo unspecified),inactive,inactive,inactive,inactive,inactive,,,,inactive,
COc1cc(OC)nc(Oc2cccc(Oc3nc(OC)cc(OC)n3)c2C(=O)O)n1,inactive,inactive,inactive,inactive,,inactive,inactive,inactive,inactive,inactive
O=[N+]([O-])c1ccc2c3c(cccc13)CC2,inactive,inactive,19.3 µM (active),,inactive,,,,,
CNNC,inactive,inactive,inactive,inactive,,,,,inactive,
Nc1cc2c3c(c1)C(c1ccccc1)=N[C@@H](NC(=O)c1cccnc1)C(=O)N3CC2,inactive,inactive,inactive,inactive,inactive,,,,inactive,
NC(=O)O,inactive,inactive,inactive,inactive,,,,,inactive,
COc1cc(OC)nc(Sc2cccc(Cl)c2C(=O)O)n1,inactive,inactive,inactive,inactive,inactive,,,,inactive,
CC(=O)CC(c1ccc(Cl)cc1)c1c(O)c2ccccc2oc1=O (stereo unspecified),inactive,inactive,inactive,inactive,,,,,inactive,
COC(C)(C)C,inactive,inactive,inactive,inactive,inactive,,,,inactive,
CCC1(c2ccccc2)C(=O)N=C(O)NC1=O (stereo unspecified),inactive,inactive,inactive,,inactive,,,,,
N#Cc1ccncc1,inactive,inactive,inactive,,inactive,,,,,
O=C(O)c1cccc(Cl)c1,inactive,inactive,inactive,inactive,inactive,,,,inactive,
CCC#N,inactive,inactive,inactive,inactive,,,,,inactive,
O=P(O)(Oc1ccccc1)Oc1ccccc1,inactive,inactive,inactive,inactive,,,,,inactive,
COc1cc(OC)nc(NC(=O)NS(=O)(=O)c2ncccc2OCC(F)(F)F)n1,inactive,inactive,inactive,,inactive,,,,,
CCCCCCI,inactive,inactive,inactive,inactive,,inactive,inactive,inactive,,inactive
CCCCOC(=O)[C@@H](C)Oc1ccc(Oc2ccc(C#N)cc2F)cc1,inactive,34.2 µM (active),30.5 µM (active),43 µM (active),,,,,inactive,
ClC(Cl)(Cl)C(Cl)(Cl)Cl,inactive,inactive,inactive,inactive,,,,,inactive,
[O]=[Cd],inactive,inactive,inactive,inactive,inactive,,,,inactive,
O=C1OC(=O)C2C1C1(Cl)C(Cl)=C(Cl)C2(Cl)C1(Cl)Cl (stereo unspecified),inactive,inactive,inactive,inactive,inactive,,,,inactive,
